Inconclusive results are not listed. The source made the active and inactive calls. The call rests on the fitted dose curve; in most records, active means well fitted curve in the direction sought with a large enough effect; inconclusive means small, poorly fitted or top-dose-only effect, or another doubt; inactive means no such curve, though single readings can be large; an effect the other way counts as inactive or inconclusive.
Key:
[1] = qHTS of pediatric cancer cell lines to identify multiple opportunities for drug repurposing: Primary screen for U-2 OS cells (AID 1347096); further: nearly all actives have a fitted effect of over 50% in size
Outline: (§1)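 Cells (500-1,000/well) in growth media were settled 5 h at 37 degrees C, then given compounds for 48 h. Viability was read as CellTiter-Glo luminescence. Primary runs used MIPE at 11 points (0.78 nM-46 µM) and NPC at 8 points (0.59 nM-46 µM); follow-ups used 11 points.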

[2] = qHTS of pediatric cancer cell lines to identify multiple opportunities for drug repurposing: Primary screen for Saos-2 cells (AID 1347097); further: nearly all actives have a fitted effect of over 40% in size; further: potency means the concentration at half of the fitted maximal effect
Outline: (§2)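 Cells plated at 500-1,000/well in growth medium, compounds added after 5 h. MIPE tested at 11 points (from 0.78 nM), NPC at 8 points (from 0.59 nM). CellTiter-Glo luminescence after 48 h; concentration-response curves from primary screen.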

[3] = qHTS of pediatric cancer cell lines to identify multiple opportunities for drug repurposing: Primary screen for LAN-5 cells (AID 1347100); further: potency means the concentration at half of the fitted maximal effect
Outline: as §1

[4] = qHTS of pediatric cancer cell lines to identify multiple opportunities for drug repurposing: Primary screen for Rh18 cells (AID 1347102); further: nearly all actives have a fitted effect of over 65% in size; further: potency means the concentration at half of the fitted maximal effect
Outline: as §1

[5] = qHTS of pediatric cancer cell lines to identify multiple opportunities for drug repurposing: Primary screen for OHS-50 cells (AID 1347103); further: nearly all actives have a fitted effect of over 40% in size; further: potency means the concentration at half of the fitted maximal effect
Outline: (§3)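 Cells (500-1,000/well) rested 5 h, then received compounds for 48 h; metabolically active cells were measured by CellTiter-Glo luminescence. Final concentrations spanned up to 46 µM (MIPE, 11-point) or 0.59 nM-46 µM (NPC, 8-point) in primary screens, 11-point in follow-ups.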

[6] = qHTS of pediatric cancer cell lines to identify multiple opportunities for drug repurposing: Primary screen for MG 63 (6-TG R) cells (AID 1347105); further: nearly all actives have a fitted effect of over 50% in size; further: potency means the concentration at half of the fitted maximal effect
Outline: as §2

[7] = qHTS of pediatric cancer cell lines to identify multiple opportunities for drug repurposing: Primary screen for control Hh wild type fibroblast cells (AID 1347106);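 further: series mostly up to about 46 µM; a drop in luminescence marks cytotoxicity and a rise apparent proliferation; nearly all actives have a fitted effect of over 55% in size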
Outline: as §1

[8] = qHTS of pediatric cancer cell lines to identify multiple opportunities for drug repurposing: Primary screen for Rh30 cells (AID 1347107); further: nearly all actives have a fitted effect of over 75% in size; further: potency means the concentration at half of the fitted maximal effect
Outline: as §1

[9] = qHTS of pediatric cancer cell lines to identify multiple opportunities for drug repurposing: Primary screen for Rh41 cells (AID 1347108); further: nearly all actives have a fitted effect of over 70% in size; further: potency means the concentration at half of the fitted maximal effect
Outline: as §2

[10] = qHTS of pediatric cancer cell lines to identify multiple opportunities for drug repurposing: Confirmatory screen for BT-12 cells (AID 1347112); further: nearly all actives have a fitted effect of over 55% in size; further: potency means the concentration at half of the fitted maximal effect
Outline: as §1

[11] = qHTS of pediatric cancer cell lines to identify multiple opportunities for drug repurposing: Confirmatory screen for SJ-GBM2 cells (AID 1347116); further: potency means the concentration at half of the fitted maximal effect; nearly all actives have a fitted effect of over 60% in size
Outline: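 Viability measured as metabolically active cells via CellTiter-Glo luminescence following 48 hours of compound exposure, 11-point dilutions in confirmatory testing. 500-1,000 cells/well plated 5 hours before dosing; controls were DMSO and 2.3 µM bortezomib.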

[12] = qHTS of pediatric cancer cell lines to identify multiple opportunities for drug repurposing: Confirmatory screen for BT-37 cells (AID 1347117); further: potency means the concentration at half of the fitted maximal effect; nearly all actives have a fitted effect of over 55% in size
Outline: as §1

[13] = qHTS of pediatric cancer cell lines to identify multiple opportunities for drug repurposing: Confirmatory screen for TC32 cells (AID 1347118);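 further: potency means the concentration at half of the fitted maximal effect; cells exposed to compound for 48 h before the read; nearly all actives have a fitted effect of over 65% in size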
Outline: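 Luminescent ATP read-out (CellTiter-Glo) of metabolically active TC32 cells after 48 h exposure. Concentration-response curves came from 11-point (MIPE, 0.78 nM–46 µM) or 8-point (NPC, 0.59 nM–46 µM) primary titrations; follow-up used 11 points.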

[14] = qHTS of pediatric cancer cell lines to identify multiple opportunities for drug repurposing: Primary screen for SK-N-SH cells (AID 1347098); further: nearly all actives have a fitted effect of over 65% in size; further: potency means the concentration at half of the fitted maximal effect
Outline: as §3

[15] = qHTS of pediatric cancer cell lines to identify multiple opportunities for drug repurposing: Primary screen for NB1643 cells (AID 1347099); further: nearly all actives have a fitted effect of over 50% in size; further: potency means the concentration at half of the fitted maximal effect
Outline: as §2

[16] = qHTS of pediatric cancer cell lines to identify multiple opportunities for drug repurposing: Primary screen for RD cells (AID 1347104); further: nearly all actives have a fitted effect of over 55% in size; further: potency means the concentration at half of the fitted maximal effect
Outline: as §2

[17] = qHTS of pediatric cancer cell lines to identify multiple opportunities for drug repurposing: Primary screen for BT-12 cells (AID 1347101); further: nearly all actives have a fitted effect of over 25% in size; further: potency means the concentration at half of the fitted maximal effect
Outline: as §3

[18] = qHTS of pediatric cancer cell lines to identify multiple opportunities for drug repurposing: Confirmatory screen for NB1643 cells (AID 1347109); further: potency means the concentration at half of the fitted maximal effect; nearly all actives have a fitted effect of over 45% in size
Outline: as §1

[19] = qHTS of pediatric cancer cell lines to identify multiple opportunities for drug repurposing: Confirmatory screen for A673 cells (AID 1347110);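 further: potency means the concentration at half of the fitted maximal effect; cells exposed to compound for 48 h before the viability read; nearly all actives have a fitted effect of over 65% in size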
Outline: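 A673 cells at 500-1,000 cells/well were dosed 5 h after plating, in dilution series up to 46 uM final; primary runs used 8 or 11 points and confirmatory runs used 11 points. Viability was read by CellTiter-Glo luminescence after 48 h, against DMSO and 2.3 uM bortezomib controls.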

Measured: Potency

COc1ccc2c(c1)CN(C)CC2c1ccc(Cl)c(Cl)c1 (centres undefined)
inactive: [1] | [4] | [6] | [7] | [8] | [9] | [10]
active: [2] 18.7 µM | [3] 20.9 µM | [5] 21.7 µM | [11] 1.47 µM | [12] 23.3 µM | [13] 6.57 µM

O=C(N[C@@H](COc1ccc2[nH]c(=O)[nH]c2c1)c1ccccc1)c1cccn(Cc2ccc(F)c(F)c2)c1=O
active: [2] 18.7 µM | [5] 30.6 µM
inactive: [1] | [3] | [7] | [8]

CC1(N2CCC(n3c([C@@H]4CCCNC4)nc4ccccc43)CC2)CCCCCCC1
active: [14] 30.4 µM | [3] 20.9 µM | [5] 24.3 µM | [16] 13.2 µM
inactive: [1] | [15] | [6] | [8] | [9]

C=C[C@@H]1CN2CCC1C[C@H]2[C@H](O)c1ccnc2ccccc12 (some centres undefined)
inactive: [1] | [3] | [6] | [7]
active: [2] 18.7 µM | [4] 23.5 µM | [16] 37.2 µM

Cc1[nH]nc2ccc(-c3cncc(OC[C@@H](N)Cc4c[nH]c5ccccc45)c3)cc12
active: [14] 0.304 µM | [3] 0.166 µM | [17] 1.53 µM | [4] 2.96 µM | [5] 1.53 µM | [16] 1.48 µM | [6] 2.35 µM | [8] 14.8 µM | [9] 2.64 µM | [18] 0.737 µM | [19] 1.47 µM | [10] 4.14 µM | [12] 1.65 µM | [13] 2.33 µM
inactive: [1]

CC(=O)O[C@@]12CO[C@H]1C[C@H](O)[C@@]1(C)C(=O)[C@H](O)C3=C(C)[C@@H](O)C[C@@](O)([C@@H](OC(=O)c4ccccc4)[C@@H]21)C3(C)C
inactive: [1] | [15] | [4] | [7] | [8]
active: [2] 2.64 µM | [3] 2.64 µM | [5] 1.72 µM

O=S(=O)(O)C(F)(F)C(F)(F)C(F)(F)C(F)(F)F
not listed: [2] | [10] | [11] | [12] | [13] | [16] | [18] | [19]
inactive: all other assays above

COc1ccc(N(C(=O)Oc2c(C)cccc2C)c2ccnc(Nc3ccc(N4CCN(C)CC4)cc3)n2)c(OC)c1
active: [14] 0.242 µM | [3] 1.48 µM | [5] 9.68 µM
inactive: [1] | [4] | [8] | [9]

C[C@]12CC[C@@H]3[C@@H](CCC4=CC(=O)CC[C@@H]43)[C@@H]1CC[C@@H]2OC(=O)CCc1ccccc1
inactive: [1] | [17] | [4] | [5] | [16] | [6] | [7] | [8] | [9]
active: [2] 18.7 µM

CCN1C[C@]2(OC(=O)c3ccccc3NC(C)=O)CC[C@H](OC)[C@@]34[C@H]5CC6[C@@H](OC)C[C@](O)(C(C[C@@H]23)[C@@H]14)[C@@]5(O)[C@@H]6OC
inactive: [1] | [2] | [3] | [17] | [4] | [5] | [6] | [7] | [8] | [9]

C#CC1(O)CCC2C3CCC4=CC(=O)CCC4(C)C3CCC21C (centres undefined)
active: [15] 23.5 µM
not listed: [2] | [10] | [11] | [12] | [13] | [18] | [19]
inactive: all other assays above

C[C@]12CC[C@H](O)CC1=CC[C@H]1[C@H]3CCC(=O)[C@@]3(C)CC[C@@H]12
inactive: [1] | [14] | [17] | [4] | [16] | [7]
